# Source: PubChem BioAssay (EPA / NIEHS)
# Inconclusive results are not listed. Calls of active or inactive are those of the source. The calls were made as follows: active = hit-call score of the fitted dose curve at least 0.9, where 1 is the maximum; inconclusive = response in the unintended direction; inactive = score below 0.9.
# Read-out: ABC Transporter (ABCB1), ABCB1 (gene 5243)
# Assay: CLD_ABCB1_48hr: CellzDirect (CLD) Gene Expression Assay for ABC Transporter (ABCB1) at 48 hours (AID 2283695);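 as to AC50: potency for induction meaning increase of mRNA over DMSO vehicle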
# Method: CLD_48hr is a cell-based, multiplexed-readout assay that uses hepatocyte, a human liver primary cell, with measurements taken at 48 hours after chemical dosing in a 96-well plate.CLD_ABCB1_48hr is one of 16 assay component(s) measured or calculated from the CLD_48hr assay. It is designed to make measurements of mRNA induction, a form of inducible reporter, as detected with chemiluminescence signals by Quantitative Nuclease Protection Assay (qNPA) technology.Data from the assay component CLD_ABCB1_48hr was analyzed at the endpoint, CLD_ABCB1_48hr, in the positive analysis fitting direction relative to DMSO as the negative control and baseline of activity. Using a type of inducible reporter, gain-of-signal activity can be used to understand changes in the reporter gene as they relate to the gene ABCB1. Furthermore, this assay endpoint can be referred to as a primary readout. To generalize the intended target to other relatable targets, this assay endpoint is annotated to the transporter intended target family, where subfamily is ABC transporter.
# Human hepatocyte cultures were treated daily for two consecutive days with fresh dosing solutions containing appropriate concentrations of the 320 ToxCast chemicals (chemical identities were blinded to CellzDirect and other ToxCast collaborators), vehicle control (0.2% DMSO), and positive control inducers as summarized in Table 1. Due to the large number of treatment groups and chemicals examined, the ToxCast chemicals were divided into two groups (spanning two independent cultures of hepatocytes from separate donor preparations (Hu778: ToxCast plates 1 and 2; Hu776: ToxCast plates 3 and 4). Each preparation of human hepatocyte cultures was treated with respective vehicle control, medium only control, set of six positive controls/reference chemicals for the five hepatic receptor pathways, and a subset of eight of the ToxCast chemicals (indoxacarb, pyrithiobac-sodium, norflurazon, cyhalofop-butyl, methomyl, thiram, acetochlor, and propiconazole). These replicate data, coupled with internal replicates designed within the blinded ToxCast chemical library, provided additional data to evaluate interindividual differences between hepatocyte preparations and their potential impact on chemical profiles.Cell morphology and integrity were evaluated using phase-contrast microscopy as an indicator of hepatocyte cell health (Tyson & Green, 1987). Cultures for each treatment group (i.e., media, vehicle [0.2% DMSO], positive control inducers [multiple concentrations], and the ToxCast chemicals [multiple concentrations]) were observed and cell morphology was assessed relative to vehicle control cultures at each harvest time point (0, 6, 24, or 48 h). […] Images were evaluated at the conclusion of the study to assess changes in cell integrity and account for the effects of chemical exposure on uncharacteristic changes in concentration-dependent gene expression profiles. The results from these determinations of apparent cytotoxicity were annotated (yes/no) alongside the corresponding qNPA data for reference.At the conclusion of each treatment period, hepatocyte cultures (96-well) were washed with 1 volume of HBSS, lysed by addition of 25 ul ArrayPlate lysis buffer (HTG, Tucson, AZ), and 70 ul/well of Denaturation Oil, denatured by incubation at 95C for 10 min, and frozen at approximately -70C until analysis by nuclease protection assay (qNPA) (Roberts et al., 2007). For qNPA analysis, cell lysates were thawed at 50C for approximately 30 min, qNPA probes were added, and samples were incubated at 95C for 10 min to begin the detection process by denaturing the target RNA, dissociating the duplexes and secondary structure hybridization. At the conclusion of the hybridization period, S1 nuclease reagent was added to each sample to digest all nonprotected nucleotides at 50C for 60-90 min. […]
Structure (SMILES),outcome,AC50
COP(=O)(OC)OC(Br)C(Cl)(Cl)Br (stereo not given),inactive,–
O=C(O)c1cc(Oc2ccc(C(F)(F)F)cc2Cl)ccc1[N+](=O)[O-],inactive,–
N#CSCSC#N,inactive,–
CCCOCC(=Nc1ccc(Cl)cc1C(F)(F)F)n1ccnc1,inactive,–
CNC(=O)Oc1cccc2c1OC(C)(C)O2,inactive,–
CC(Oc1cccc(Cl)c1)C(=O)O (stereo not given),inactive,–
CCCCN(CC)c1c([N+](=O)[O-])cc(C(F)(F)F)cc1[N+](=O)[O-],inactive,–
C#CCC1=C(C)C(OC(=O)C2C(C=C(C)C)C2(C)C)CC1=O (stereo not given),inactive,–
C#CC(C)(C)NC(=O)c1cc(Cl)cc(Cl)c1,inactive,–
CCC(=NOC/C=C/Cl)C1=C(O)CC(C2CCOCC2)CC1=O (stereo not given),inactive,–
CCCCSP(=O)(SCCCC)SCCCC,inactive,–
CNc1cnn(-c2cccc(C(F)(F)F)c2)c(=O)c1Cl,inactive,–
CCC(CC)Nc1c([N+](=O)[O-])cc(C)c(C)c1[N+](=O)[O-],inactive,–
Nc1nc(N)nc(NC2CC2)n1,inactive,–
CCc1cccc(C)c1N(C(=O)CCl)C(C)COC (stereo not given),inactive,–
CC(C)[C@H](C(=O)O[C@H](C#N)c1cccc(Oc2ccccc2)c1)c1ccc(Cl)cc1,inactive,–
CC1(C(=O)Nc2ccc(O)c(Cl)c2Cl)CCCCC1,inactive,–
CSc1nc(NC(C)C)nc(NC(C)C)n1,inactive,–
COc1ccc(C(=CC(=O)N2CCOCC2)c2ccc(Cl)cc2)cc1OC,–,31 µM (active)
COc1cccc(C(=O)NN(C(=O)c2cc(C)cc(C)c2)C(C)(C)C)c1C,inactive,–

Structure (SMILES),outcome,AC50
CSC1=N[C@@](C)(c2ccccc2)C(=O)N1Nc1ccccc1,inactive,–
CCOP(=S)(OCC)SCCSCC,inactive,–
CC(=NC#N)N(C)Cc1ccc(Cl)nc1,inactive,–
CCNc1nc(Cl)nc(NC(C)(C)C#N)n1,inactive,–
CNC(=O)ON=C(C)SC,inactive,–
CCOP(=S)(OCC)OC(Cl)C(Cl)(Cl)Cl (stereo not given),inactive,–
CC[C@H](C)[C@H]1O[C@]2(C=C[C@@H]1C)C[C@@H]1C[C@@H](C/C=C(\C)[C@@H](O[C@H]3C[C@H](OC)[C@@H](O[C@H]4C[C@H](OC)[C@@H](NC)[C@H](C)O4)[C@H](C)O3)[C@@H](C)/C=C/C=C3\CO[C@@H]4[C@H](O)C(C)=C[C@@H](C(=O)O1)[C@]34O)O2,inactive,–
C=C(C)[C@H]1Cc2c(ccc3c2O[C@@H]2COc4cc(OC)c(OC)cc4[C@@H]2C3=O)O1,inactive,–
CC1=NNC(=O)N(/N=C/c2cccnc2)C1,inactive,–
CON=C(C(=O)OC)c1ccccc1CON=C(C)c1cccc(C(F)(F)F)c1,inactive,–
CNC(=O)ON=C(SC)C(=O)N(C)C,inactive,–
CCOP(=S)(Oc1cnc(C(C)(C)C)nc1)OC(C)C (stereo not given),–,4.38 µM (active)
COP(=O)(OC)SCn1c(=O)oc2cc(Cl)cnc21,inactive,–
C[Si](Cn1cncn1)(c1ccc(F)cc1)c1ccc(F)cc1,–,4.36 µM (active)
CCOP(=S)(OCC)Oc1ccc2c(C)c(Cl)c(=O)oc2c1,inactive,–
FC(F)C(F)(F)OCC(Cn1cncn1)c1ccc(Cl)cc1Cl (stereo not given),inactive,–
CN(C)C(=O)Nc1cccc(C(F)(F)F)c1,inactive,–
CN(C)NC(=O)CCC(=O)O,inactive,–
O=c1ccc(=O)[nH][nH]1,inactive,–
CC(COc1ccc(Oc2ccccc2)cc1)Oc1ccccn1 (stereo not given),inactive,–
